Results taken from the supplement of paper PMC7366291.
Where a name gives a salt, the structure may show the parent alone. ± gives the standard deviation or the standard deviation of the averaged measurements.

Tests used:
Conditions in all cases: 25 µM; exposure: 24-48 hpf
[1] = system: Danio rerio Tg(wt1b:EGFP) embryo, pronephros; test: glomerular separation, fold change vs DMSO control; higher = glomeruli further apart (abnormal)
In short: (§1)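 In HEPES-buffered E3 with 0.003% PTU and 0.5% DMSO, dechorionated Tg(wt1b:EGFP) zebrafish embryos were exposed to 25 μM compound from 24 to 48 hpf at 28.5°C. Pronephroi were then imaged dorsally at 470 nm in 10 z-slices, in 96-well plates filled with agarose. On maximum projections, a Fiji macro turned 16 manually placed reference points into distances and angles, and values more than 2 SD from the feature mean were excluded. Features are fold changes relative to the mean of DMSO-treated embryos from the same day.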

[2] = system: Danio rerio Tg(wt1b:EGFP) embryo, pronephros; test: glomerular width (mean of left and right), fold change vs DMSO control; higher = wider glomerulus
In short: as §1

[3] = system: Danio rerio Tg(wt1b:EGFP) embryo, pronephros; test: fraction of imaged embryos annotated as normal kidney; higher = less nephrotoxic; extreme values may be limits of the assay
In short: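 The read-out is the proportion of embryos in each treatment manually annotated as normal-kidney. Exposure ran from 24 to 48 hpf at 28.5°C in 12-well plates, using dechorionated Tg(wt1b:EGFP) zebrafish embryos in 5 mM HEPES-buffered E3 with 0.003% PTU, 0.5% DMSO and 25 μM compound. For imaging, larvae were anaesthetised with tricaine, positioned dorsally in agarose-filled 96-well plates and captured by widefield fluorescence (470 nm, 10 z-slices), with scoring done on maximum projections.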

[4] = system: Danio rerio Tg(wt1b:EGFP) embryo, pronephros; test: pronephric angle neck segment to proximal convoluted tubule (mean of left and right), fold change vs DMSO control; higher = larger pronephric angle
In short: as §1

Row | SMILES | glomerular separation [1] | glomerular width [2] | fraction of imaged embryos annotated as normal kidney [3] | pronephric angle neck segment [4]
1 | CNCCCC1c2ccccc2C=Cc2ccccc21 [Protriptyline hydrochloride] | 0.765 ± 0.31 | 1.07 ± 0.027 | 0.75 | 0.973 ± 0.027
2 | C1N2CN3CN1CN(C2)C3 [Methenamine] | 0.642 ± 0.2 | 0.975 ± 0.051 | 0.917 | 0.994 ± 0.029
3 | Cn1c(=O)c2c(ncn2CCO)n(C)c1=O [Etofylline] | 0.926 ± 0.37 | 0.951 ± 0.023 | 0.917 | 0.9776 ± 0.00038
4 | O=C(Nc1cccc2c(=O)cc(-c3nnn[nH]3)oc12)c1ccc(OCCCCc2ccccc2)cc1 [Pranlukast] | 1.04 ± 0.37 | 1.01 ± 0.019 | 0.833 | 1.01 ± 0.041
5 | CC(C)n1c(/C=C/C(O)CC(O)CC(=O)O)c(-c2ccc(F)cc2)c2ccccc21 (stereo not drawn) [Fluvastatin sodium salt] | 4.31 ± 1.6 | 0.609 ± 0.057 | 0 | 1.56 ± 0.093
6 | CN1CCN(C2=Nc3ccccc3Oc3ccc(Cl)cc32)CC1 [Loxapine succinate] | 1.15 ± 0.43 | 0.974 ± 0.014 | 0.75 | 1.06 ± 0.013
7 | CC(CCc1ccccc1)NCC(O)c1ccc(O)c(C(N)=O)c1 (stereo not drawn) [Labetalol hydrochloride] | 1.04 ± 0.16 | 1.05 ± 0.075 | 0.917 | 1.07 ± 0.069
8 | COc1ccc(C(=O)CC(=O)c2ccc(C(C)(C)C)cc2)cc1 [Avobenzone] | 0.991 ± 0.29 | 1.05 ± 0.063 | 0.667 | 1.005 ± 0.0096
9 | c1ccc(C2CN3CCSC3=N2)cc1 (stereo not drawn) [Tetramisole hydrochloride] | 0.817 ± 0.29 | 1.05 ± 0.032 | 0.75 | 0.94 ± 0.035
10 | CC1=C(/C=C/C(C)=C/C=C/C(C)=C\C(=O)O)C(C)(C)CCC1 [Isotretinoin] | 4.83 ± 2.1 | 0.525 ± 0.021 | 0 | 1.69 ± 0.022
11 | Cc1cnc(C(=O)NCCc2ccc(S(=O)(=O)NC(=O)NC3CCCCC3)cc2)cn1 [Glipizide] | 0.984 ± 0.34 | 1.056 ± 0.0043 | 0.833 | 0.944 ± 0.021
12 | CCN1CCC[C@H]1CNC(=O)c1c(OC)ccc(Br)c1OC [Remoxipride Hydrochloride] | 0.777 ± 0.38 | 1.02 ± 0.08 | 0.917 | 0.976 ± 0.032
13 | CCN(CCCc1ccccc1)CCCc1ccccc1 [Alverine citrate salt] | 0.843 ± 0.21 | 1.02 ± 0.044 | 0.75 | 0.942 ± 0.035
14 | CO[C@H]1/C=C/O[C@@]2(C)Oc3c(C)c(O)c4c(O)c(c5c(nc6cc(C)ccn65)c4c3C2=O)NC(=O)/C(C)=C\C=C\[C@H](C)[C@H](O)[C@@H](C)[C@@H](O)[C@@H](C)[C@H](OC(C)=O)[C@@H]1C [Rifaximin] | 0.666 ± 0.16 | 1.06 ± 0.019 | 0.833 | 0.984 ± 0.022
15 | CC(COc1ccccc1)N(CCCl)Cc1ccccc1 (stereo not drawn) [Phenoxybenzamine hydrochloride] | 1.05 ± 0.59 | 0.834 ± 0.03 | 0.583 | 1.15 ± 0.036
16 | C[C@@H]1C[C@H]2[C@@H]3C[C@H](F)C4=CC(=O)C=C[C@]4(C)[C@@]3(Cl)[C@@H](O)C[C@]2(C)[C@H]1C(=O)COC(=O)C(C)(C)C [Clocortolone pivalate] | 1.59 ± 0.52 | 1.26 ± 0.019 | 0.167 | 1.077 ± 0.009
17 | C#CCN(C)CCCOc1ccc(Cl)cc1Cl [Clorgyline hydrochloride] | 0.959 ± 0.32 | 1.05 ± 0.029 | 1 | 0.984 ± 0.047
18 | CCN(CC)C(=O)/C(C#N)=C/c1cc(O)c(O)c([N+](=O)[O-])c1 [Entacapone] | 1.88 ± 1.4 | 0.938 ± 0.17 | 0.583 | 1.28 ± 0.14
19 | O=C(N/N=C/c1ccc([N+](=O)[O-])o1)c1ccc(O)cc1 [Nifuroxazide] | 0.916 ± 0.47 | 1.02 ± 0.041 | 0.833 | 0.964 ± 0.028
20 | CO/N=C(\C(=O)N[C@@H]1C(=O)N2C(C(=O)O)=C(COC(C)=O)CS[C@H]12)c1csc(N)n1 [Cefotaxime sodium salt] | 0.857 ± 0.26 | 0.957 ± 0.011 | 0.909 | 0.982 ± 0.017
21 | N[C@@H](Cc1ccc(O)c(O)c1)C(=O)O [Levodopa] | 1.02 ± 0.31 | 1.06 ± 0.048 | 0.917 | 0.972 ± 0.018
22 | O=C(O)Cc1ccc(-c2ccccc2)cc1 [Felbinac] | 4.74 ± 1.6 | 0.627 ± 0.0096 | 0 | 1.73 ± 0.04
23 | CS(=O)(=O)c1ccc([C@@H](O)[C@@H](CF)NC(=O)C(Cl)Cl)cc1 [Florfenicol] | 1.03 ± 0.47 | 1.01 ± 0.083 | 1 | 1.01 ± 0.034
24 | OCCN(CCO)c1nc(N2CCCCC2)c2nc(N(CCO)CCO)nc(N3CCCCC3)c2n1 [Dipyridamole] | 0.687 ± 0.13 | 0.982 ± 0.046 | 0.8 | 1.017 ± 0.0071
25 | CC1=C(/C=C/C(C)=C/C=C/C(C)=C/C(=O)O)C(C)(C)CCC1 [Retinoic acid] | 3.15 ± 1.8 | 0.639 ± 0.044 | 0 | 1.67 ± 0.033
26 | C[C@]12CC[C@@H]3c4ccc(O)cc4C[C@@H](CCCCCCCCC[S+]([O-])CCCC(F)(F)C(F)(F)F)[C@H]3[C@@H]1CC[C@@H]2O (stereo partly drawn) [Fulvestrant] | 1.22 ± 0.45 | 0.963 ± 0.037 | 0.833 | 0.874 ± 0.065
27 | CC(=O)S[C@@H]1CC2=CC(=O)CC[C@]2(C)[C@H]2CC[C@@]3(C)[C@@H](CC[C@@]34CCC(=O)O4)[C@H]12 [Spironolactone] | 0.838 ± 0.13 | 0.912 ± 0.011 | 1 | 0.986 ± 0.036
